An excerpt weighted towards active compounds, which were near 3.5% of everything screened.
KCNK9 inh – KCNK9 potassium channel inhibitors, primary screen, HEK293 cells, thallium flux. Potassium channel subfamily K member 9 (Homo sapiens), Q9NPC2. FluxOR thallium flux fluorescence; active compounds read low. B-score at 10 µM. 310,000 compounds, 1.2% hits. AID 488922, 2010;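 active = ratio B-score over 3 SD below the library mean, with starting fluorescence within 5 SD of its mean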;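 note: negative B-score means less thallium flux so channel inhibition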
KCNK3 inh – human KCNK3 channel inhibitors, primary screen, CHO cells, FluxOR thallium flux, B-score. Potassium channel subfamily K member 3 (Homo sapiens), O14649. FluxOR fluorescence; active compounds read low. 340,000 compounds, 0.84% hits. B-score at 10 µM;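 active = B-score under library mean minus 4 SD, starting fluorescence ratio at most library mean plus 5 SD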;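 note: more negative B-score means stronger inhibition of thallium flux through KCNK3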
Kir21 inh – inhibitors of mouse Kir2.1 inward-rectifier potassium channel. Inward rectifier potassium channel 2 (Mus musculus), P35561. HEK293-Kir2.1, FluxOR thallium flux fluorescence; active compounds read low. B-score at 10 µM. 310,000 compounds, 0.85% hits. AID 1672, 2009;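 active = fluorescence ratio B-score at or below minus 3 SD of library scores, with starting-brightness B-score within 2 SD, cut at about -4.2 in these data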;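 note: channel flux triggered by added potassium and thallium sulfate stimulus; B-score of peak minus minimum fluorescence over baseline after thallium stimulus; more negative B-score means stronger Kir2.1 block with less thallium influx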
Target sequence (P35561 whole entry, looked up): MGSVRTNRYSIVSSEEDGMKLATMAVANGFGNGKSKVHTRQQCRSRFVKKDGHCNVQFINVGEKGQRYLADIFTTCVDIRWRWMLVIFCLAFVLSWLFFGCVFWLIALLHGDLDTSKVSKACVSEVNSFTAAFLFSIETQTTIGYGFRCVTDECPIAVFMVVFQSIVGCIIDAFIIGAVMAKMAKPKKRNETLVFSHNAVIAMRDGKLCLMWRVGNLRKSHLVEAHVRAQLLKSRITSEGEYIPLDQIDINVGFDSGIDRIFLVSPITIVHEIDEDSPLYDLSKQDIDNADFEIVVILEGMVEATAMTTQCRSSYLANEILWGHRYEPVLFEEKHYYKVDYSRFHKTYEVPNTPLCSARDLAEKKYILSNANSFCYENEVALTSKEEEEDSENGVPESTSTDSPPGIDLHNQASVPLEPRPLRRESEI
ANO1 block – TMEM16A chloride channel inhibitors, primary screen, cell-based, HTS. Anoctamin-1 (Mus musculus), Q8BHY3. HEK293 TMEM16A/YFP iodide influx fluorescence, ionomycin. normalized B-score (activity score, 25-100; higher = stronger inhibition) at 10 µM. 310,000 compounds, 1.2% hits;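 active = ratio plate-corrected score three or more library SD toward inhibition, starting fluorescence score within five deviations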;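 note: score derived from kinetic fluorescence span divided by baseline fluorescence per well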
ANO1 activ – TMEM16A chloride channel activators or potentiators, primary screen, cell-based, HTS | 340,000 compounds, 0.3% hits | Anoctamin-1 (Mus musculus), Q8BHY3 | HEK293 TMEM16A/YFP-H148Q/I152L, iodide quench fluorescence; active compounds read low | B-score at 10 µM;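 active = fluorescence-ratio B-score plate-corrected deviation score at least 3 library SD below zero, with starting fluorescence score within 5 deviations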;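 note: channel opened by trigger with iodide after compound preincubation; score built on the fluorescence ratio of max minus min over baseline; more negative score means more quench and so TMEM16A activation or potentiation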
KCNK9 inh conf – KCNK9 potassium channel inhibitors, confirmation, HEK293 cells, thallium flux, duplicate. 4,900 compounds, 43% hits. shares compounds with KCNK9 inh. inhibition, % at 10 µM. FluxOR thallium flux fluorescence;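 active = thallium signal inhibited by more than 5 SD of the compound-free buffer control wells, on both duplicate plates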
Kir21 sel – mouse Kir2.1 channel inhibition, confirmation, selectivity assay for KCNK9 modulator project, cell-based, HEK293, thallium flux; shares compounds with KCNK9 inh; Kir2.1 cells, FluxOR thallium flux fluorescence; inhibition, % at 10 µM; 4,900 compounds, 4% hits;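 active = thallium signal drop more than 5 SD beyond the mean of the no-compound control wells, seen in both duplicate plates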;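 note: signal is fluorescence rise after thallium addition divided by baseline fluorescence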
KCNK9 uninduced – thallium flux in non-induced HEK293 cells, confirmation, counter-screen for KCNK9 inhibitor project, cell-based, second counter screen, non-induced KCNK9-HEK293; FluxOR thallium flux; inhibition, % at 10 µM; shares compounds with KCNK9 inh; 4,900 compounds, 40% hits; AID 492997, 2010;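 active = thallium signal drop beyond 5 SD of the untreated control mean, on both duplicate plates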
TMEM16A reconf – TMEM16A chloride channel inhibitors, confirmation, cell-based, re-confirmation | shares compounds with ANO1 block | HEK293 TMEM16A/YFP-H148Q, iodide quench fluorescence; ionomycin added to raise cell calcium | inhibition, % at 10 µM | 2,300 compounds, 39% hits;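 active = mean duplicate percent inhibition, scaled so buffer wells are 0 and the reference blocker 100, over three buffer SD above buffer mean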
TMEM16A Ca cntr – calcium mobilization in TMEM16A/YFP HEK293 cells, confirmation, counter-screen for TMEM16A inhibitor project | calcium response (% of ionomycin), % at 10 µM | 2,300 compounds, 2% hits | Fluo4 calcium mobilization | AID 652231, 2013 | shares compounds with ANO1 block;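 active = duplicate-averaged calcium signal over 20% of the ionomycin maximum, relative to buffer baseline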;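 note: each well's signal is peak minus trough fluorescence divided by its pre-addition baseline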
Parental YFP cnt – iodide YFP quench changes in parental YFP-HEK293, counter-screen for TMEM16A inhibitor project, cell-based. shares compounds with ANO1 block. ionomycin. YFP ratio F(max-min)/F0 at 10 µM. 2,300 tested, under 10 active;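 active = yellow fluorescent protein signal ratio exceeding the buffer control mean by over 5 SD of those controls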;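 note: ratio is mean of duplicate wells from kinetic YFP trace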
ClC-1 inh – ClC-1 chloride channel inhibition, selectivity assay for TMEM16A inhibitor project, cell-based, voltage-dependent ClC-1; shares compounds with ANO1 block; CHO ClC-1-YFP, iodide influx fluorescence quench; iodide control reads 0, buffer control 100; ratio percent, % at 10 µM; 2,300 tested, under 10 active; AID 652236, 2013;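 active = duplicate-mean ratio percent above the mean of iodide-only control wells, which defines zero, plus 5 of their SD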;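 note: higher percent means stronger block of ClC-1 iodide influx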
Of the large screens only hits and unclear results are named; the others gave an inactive call (follow-up assays come after a bar, where shown).

O=C(CN1C(=O)C2CCCCC2C1=O)NC1CCCc2ccccc21 (stereo not drawn)	none (no result: KCNK9 inh, Kir21 inh, ANO1 block)
COc1ccc(C(=O)Nc2sc3c(c2C(=O)NCc2ccco2)CCCC3)cc1OC	KCNK9 inh -12, ANO1 block 25 | KCNK9 inh conf 31% | Kir21 sel inactive | KCNK9 uninduced inactive | TMEM16A reconf inactive | TMEM16A Ca cntr inactive | Parental YFP cnt inactive | ClC-1 inh inactive
Nc1ccc(C(=O)OCC(=O)N2c3ccccc3Sc3ccccc32)cc1[N+](=O)[O-]	none (no result: KCNK9 inh, Kir21 inh)
CSc1ccc(CN2CCN(C(=O)CC(C)C)CC2)cc1	none
Cc1ccc(C)n1-n1c(C)nc2sc(-c3ccccc3)cc2c1=O	ANO1 block 100 | KCNK9 inh conf inactive | Kir21 sel inactive | KCNK9 uninduced inactive | TMEM16A reconf inactive | TMEM16A Ca cntr inactive | Parental YFP cnt inactive | ClC-1 inh inactive
CCc1ccc(N2C(=O)C(Cl)=C(N3CCOCC3)C2=O)cc1	none
C=CCOc1ccc(/C=C2\SC(=S)N(NS(=O)(=O)c3ccccc3)C2=O)cc1	ANO1 block 100 | KCNK9 inh conf inactive | Kir21 sel inactive | KCNK9 uninduced inactive | TMEM16A reconf 88.5% | TMEM16A Ca cntr inactive | Parental YFP cnt inactive | ClC-1 inh inactive
C=CCN1CCc2nc(N)sc2CC1	none (no result: KCNK9 inh, Kir21 inh, ANO1 block)
CC1CN(S(=O)(=O)c2ccc(C(=O)Nc3nnc(-c4ccc5c(c4)CCCC5)o3)cc2)CC(C)O1 (stereo not drawn)	ANO1 block 100 | KCNK9 inh conf inactive | Kir21 sel inactive | KCNK9 uninduced inactive | TMEM16A reconf 32% | TMEM16A Ca cntr inactive | Parental YFP cnt inactive | ClC-1 inh inactive
COc1ccccc1N1CCN(C(=O)COc2ccc(S(=O)(=O)NC(C)(C)C)cc2)CC1	none (no result: KCNK3 inh, ANO1 activ)
Cc1ccc(SCc2ccc(C(=O)N3CCCCC3)cc2)cc1	ANO1 block 100 | KCNK9 inh conf inactive | Kir21 sel inactive | KCNK9 uninduced inactive | TMEM16A reconf inactive | TMEM16A Ca cntr inactive | Parental YFP cnt inactive | ClC-1 inh inactive
Cc1cccc2c1N(C(=O)c1ccco1)C(C)(C)c1ssc(=S)c1-2	none
CCCC1=C(C(=O)OCC)C(c2cccs2)C(C#N)=C(N)O1 (stereo not drawn)	none
O=C(Oc1ccc2ccccc2c1Cl)N1CCCCCC1	KCNK9 inh -12.8, ANO1 block 25 | KCNK9 inh conf 37.0% | Kir21 sel inactive | KCNK9 uninduced 28.0% | TMEM16A reconf inactive | TMEM16A Ca cntr inactive | Parental YFP cnt inactive | ClC-1 inh inactive

High-throughput results as filed in PubChem BioAssay.
